Assay results taken from PubChem BioAssay (NCI).
Values joined by “and” are separate entries in the source; they are usually repeats but may differ in a detail not shown here. Equal entries are not always repeated. This is part of a sample that, as a whole, favours compounds with a hit. Of some 83,000 tested, about 20% had one in any assay.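 Activity criterion: percent growth below 10, measured after cells in 96-well plates were exposed to a single compound concentration for 48 hours.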 Active and inactive are the calls of the source.

test system: MDA-MB-468 breast; experiment: NCI-60 one-dose screen, 48 h (100 = growth as untreated, 0 = no growth, -100 = all killed); details: 10 µM unless noted

| SMILES | growth |
| --- | --- |
| Cc1cc(=O)oc2cc(Oc3nc(-c4cccs4)cn4c(-c5cccs5)cnc34)ccc12 | 54.7% (inactive) |
| CC1=C(C)C(=O)C(Nc2ccc(C)c(C)c2)=C(Br)C1=O | 1.26% (active) |
| O=c1ccc(-c2nc(N3CCOCC3)c3ccccc3n2)c[nH]1 | 95.8% (inactive) |
| O=c1cc(Cc2ccc([N+](=O)[O-])cc2)[nH]c(=O)[nH]1 | 105% (inactive) |
| OCCNc1nc(Nc2ccc(C3=NN(c4cc(Cl)cc(Cl)c4)C(c4ccc(C(F)(F)F)cc4)C3)cc2)nc(N2CCOCC2)n1 (centres undefined) | 66.7% (inactive) |
| O=c1[nH]c2ccccc2cc1CSc1ccccc1Nc1nccc(-c2ccc(Cl)cc2)n1 | 99.3% (inactive) |
| Cn1cc(-c2nnc(N)nc2-c2c[nH]c3ccc(Br)cc23)c2cc(Br)ccc21 | 105% (inactive) |
| O=c1[nH]cnc2c1C(c1ccc(Br)cc1)c1sc3c(F)cccc3c1O2 (centres undefined) | 105% (inactive) |
| O=C1NC(=S)S/C1=C\c1cccc([N+](=O)[O-])c1 | 106% (inactive) |
| C=CCN(CCOC(=O)c1ccc([N+](=O)[O-])cc1)CCOC(=O)c1ccc([N+](=O)[O-])cc1 | 105% (inactive) |
| COc1ccc2c(c1)c(-c1nn3c(=O)cc(-c4ccccc4)nc3s1)cn2C | 20.1% (inactive) |
| COc1cc2oc(-c3cccc(NC(=O)c4cc(NC(=O)[C@H](C)N)ccc4Cl)c3)cc(=O)c2c(OC)c1OC | 91.1% (inactive) |
| O=C1[C@H]2Cc3c([nH]c4ccccc34)[C@@H](c3c(Cl)cccc3Cl)N2C(=O)CN1C1CCN(Cc2ccccc2)CC1 | 97.7% (inactive) |
| CC1=CC(=O)OC1C/C=C(\C)CCC1[C@@]2(C)CCC[C@@](C)(C(=O)O)C2CC[C@@]1(C)O (some centres undefined) | 102% (inactive) |
| CC(C)CC1NC(=O)C(CC(C)C)N(CO)C1=O (centres undefined) | 99.3% (inactive) |
| Cc1n[nH]c2ccc(Br)cc2c1=O | 99.9% (inactive) |
| COc1ccc(Nc2[nH]n3c(=O)cc(C)nc3c2C(N)=O)c(OC)c1 | 97.3% (inactive) |
| COc1ccc(-c2noc(C(=O)O)c2-c2cc(OC)c(OC)c(OC)c2)cc1 | 24.7% (inactive) |
| Cn1c(SSc2ccc(-c3cccnc3)n2C)ccc1-c1cccnc1 | 72.3% (inactive) and 93.8% (inactive) |
| FCOC(C(F)(F)F)C(F)(F)F | 108% (inactive) |

| SMILES | growth |
| --- | --- |
| C#Cc1nc(C(=O)NCCC(=O)Nc2ccc(NC(=O)c3ccc(/C=C/C(=O)c4nccn4C)cc3)cc2)cs1 | 20.6% (inactive) |
| Cc1ccccc1/C=C/C(=O)c1cccc(OCCCCOc2cccc(C(=O)/C=C/c3ccccc3C)c2)c1 | 86.1% (inactive) |
| Cc1nn(-c2ccccc2)c2nc3c(nc12)C1=NCCN1C(c1ccc(Cl)cc1)N3 (centres undefined) | 48.2% (inactive) |
| CCCC(O)Cn1ncc(C(=O)OCC)c1NC(=O)NCc1ccccc1F (centres undefined) | 75.9% (inactive) |
| CCCCC(CCc1ccccn1)C(=O)c1ccccc1 (centres undefined) | 109% (inactive) |
| CCC(=C(c1ccc(OCCN2CCCCC2)cc1)c1ccc(OCCN2CCCCC2)cc1)c1ccc(Cl)cc1 | -77% (active) |
| COc1cc(Cn2c(SCCC(=O)Nc3ccc(F)cc3)nc3ccccc3c2=O)cc(OC)c1OC | 88.1% (inactive) |
| COc1cccc(C2C(C#N)=C(N)Oc3cc(OC)ccc32)c1 (centres undefined) | 41.4% (inactive) |
| Nc1c(C(=O)Nc2ccccc2)sc2nc3c(cc12)CCC3 | 49.7% (inactive) |
| CCn1nc(-c2ccccn2)c2cccnc2c1=S | 48.8% (inactive) |
| NCCCCCCNc1cc(-c2cccc(OC(F)(F)F)c2)nc2ccc(N3CCCC3)cc12 | -87.9% (active) |
| Nc1nc2c(s1)CCc1c-2c(Br)n(Cc2ccccc2)c1Br | 33.4% (inactive) |
| COc1cc2oc(-c3cccc(NC(=O)c4cccc(Br)c4)c3)cc(=O)c2c(OC)c1OC | 66.8% (inactive) |
| COc1cc(/C=N/Nc2ccc(Br)cc2)cc(OC)c1OC | 49.5% (inactive) |
| CC(C)(C)n1cc(-c2ccnc(NCCCNS(=O)(=O)c3ccc(F)cc3)c2)c(-c2cccc(F)c2)n1 | 53.2% (inactive) |
| CCC1(c2ccccc2)Oc2ccccc2-n2c(C#N)c3ccccc3c2C1=O (centres undefined) | 104% (inactive) |
| CN(C)C(=S)Sc1ccc([N+](=O)[O-])cc1[N+](=O)[O-] | -78.7% (active) |
| C[N+]1=C(/C=C/c2ccccc2Cl)C(C)(C)c2ccccc21 | 88.1% (inactive) |
| COc1cccc(-c2nn(-c3ccccc3)cc2-c2ccnc(NCCCNS(=O)(=O)c3cccc(F)c3)c2)c1 | -10.1% (active) |
